According to PubChem BioAssay AID1745848 (National Center for Advancing Translational Sciences (NCATS), 2022):
In all, about 2,100 compounds went through this assay and about 940 (45%) were called active. Roughly 48% stayed inconclusive and do not appear here. Calls come from the whole dose curve; as a rule, active = well fitted inhibition curve with a large enough effect; inconclusive = small, poorly fitted or top-dose-only effect; inactive = no such curve, though single readings can be large or run the other way. The set was probably picked from earlier hits. This is one part of the list.

Test: Confirmatory qHTS for Inhibitors of ATXN expression; note: nearly all actives have a fitted effect of over 65% in size
Details: ATXN2-luciferase reporter cells, luminescence, 24 h; series mostly up to 11.5 µM
Method in brief: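 A titration, incubated 24 h with reporter cells expressing ATXN2-luciferase. Luminescence (SteadyGlo) gives ATXN2 expression, multiplexed GF-AFC fluorescence gives viability; normalised to DMSO and medium-only wells.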
Potency is the fitted concentration of half-maximal effect.

Potency, active:
COc1ccc(CNCC(O)(c2ccc(Cl)cc2)c2ccc(Cl)cc2)cc1OC 3.16 µM, CCCC[C@@H](CNC)NC[C@H](NCCCCC1CCCCC1)C(C)C 28.2 µM, CCOC(=O)N1CCN(c2ncnc3c2[nH]c2ccc(F)cc23)CC1 8.91 µM, N#Cc1c(Oc2ccc3ccccc3c2)sc(C(=O)c2ccccc2)c1N 14.1 µM, c1ccc(CN=C(NCc2ccccc2)NCc2ccccc2)cc1 28.2 µM, C/C(=N\OCC(=O)N/N=C/c1ccccc1O)c1cccs1 12.6 µM, COc1ccc(O)c(/C=N/NC(=O)CCC(=O)Nc2cccc(C)c2)c1 14.1 µM, COc1cc2c3nnc(-c4ccc(F)cc4)c-3cn(Cc3ccccc3F)c2cc1OC 2 µM, Cc1ccc2sc(N(CCCN(C)C)C(=O)c3ccc(S(=O)(=O)N4CCCCCC4)cc3)nc2c1C 28.2 µM, COc1cccc(CN(C)C(=O)c2ccc(OCC(=O)Nc3cccc(C(F)(F)F)c3)c(OC)c2)c1 15.8 µM, Cc1ccc2nc(N(CCCN(C)C)C(=O)c3ccc(S(=O)(=O)N4CCCCCC4)cc3)sc2c1 3.16 µM, Cc1noc2ncnc(N3CCN(c4cccc(Cl)c4)CC3)c12 11.2 µM, CC(=O)c1ccc(NC(=O)COC(=O)c2c3c(nc4ccccc24)/C(=C\c2cccs2)CCC3)cc1 20 µM, Cc1cc(C)cc(NC(=O)CSc2nc3[nH]ncc3c(=O)[nH]2)c1 2.51 µM, Cc1ccc(C(=O)NC(C)CCc2ccccc2)cc1S(=O)(=O)N1CCOCC1 (configuration not stated) 15.8 µM, CC(C)(C)c1ccc(OCCCC(=O)NNC(=O)c2ccccc2O)cc1 25.1 µM, CCn1c2ccccc2c2cc(/C=N/NC(=O)c3ccc(O)cc3)ccc21 2.24 µM, Cc1ccc(S(=O)(=O)Nc2cc(Cl)c(O)c3ncccc23)cc1 3.55 µM, CCCCC(=O)NC(c1ccc(Cl)cc1)c1ccc2cccnc2c1O (configuration not stated) 1.41 µM, Cc1ccc(F)cc1-c1cc2nc(NCCCN(C)C)n(C)c(=O)c2s1 17.8 µM, CCOc1ccc(/C=C/[N+](=O)[O-])c2ccccc12 15.8 µM, Cn1ncc2c(Nc3cccc(Cl)c3)nc(Nc3cccc(Cl)c3)nc21 28.2 µM, CCn1c2ccccc2c2cc(NC(=O)COC(=O)c3cc(S(=O)(=O)N4CCCCC4)ccc3Cl)ccc21 1.58 µM, Fc1ccc2[nH]c3c(N4CCSCC4)ncnc3c2c1 12.6 µM, CSc1nc(C)cc(OCC(=O)N/N=C/c2ccccc2O)n1 2 µM, NNC(=O)/C(=N/Nc1ccccc1)S(=O)(=O)c1ccc(Cl)cc1 4.47 µM, Oc1c(CN2CCCCC2)ccc2cccnc12 6.31 µM, COc1ccc(/C(C)=N/NC(=O)c2cccc(S(=O)(=O)N3CCCC3)c2)c(O)c1 3.55 µM, COc1ccc2nc(C)cc(NCc3ccc(F)cc3)c2c1 3.98 µM, CCCCNC(=NCc1cccc(C(F)(F)F)c1)Nc1ccccc1 3.16 µM, CC(C)(CC(=O)N1CCN(c2ccc(Cl)cc2)CC1)CC1=NS(=O)(=O)c2ccccc2N1 2.51 µM, O=C(N/N=C/c1cc(Br)ccc1O)C(c1ccncc1)N1CCOCC1 (configuration not stated) 14.1 µM, C=CCc1cccc(/C=N/NC(=O)CCC(=O)Nc2ccc(C)cc2)c1O 3.55 µM, CC(C)[C@H](CO)Nc1nc(NCc2ccc(S(N)(=O)=O)cc2)c2ncn(C(C)C)c2n1 2 µM, CCOc1ccccc1C(=O)Nc1ccc2nc(N3CCN(c4ncccn4)CC3)cc(C)c2c1 7.94 µM, Cc1nc2c(OCc3cc(Cl)cc(Cl)c3)cccn2c1N(C)C(=O)CCC1CCCC1 22.4 µM, CCCC(=O)NC(c1ccc(C)cc1)c1ccc2cccnc2c1O (configuration not stated) 1.58 µM, Cc1cccc(NC(=O)c2cc(-c3ccccn3)nc3ccccc23)c1C 17.8 µM, COc1ccc(-c2nnc(NC(=O)c3ccc(S(=O)(=O)N4COCC4(C)C)cc3)o2)cc1 2.51 µM, Nc1ccc(Oc2ccccc2-c2ccccc2)cc1 2 µM, CCCCOC(=O)/C=C\C(=O)NC(N)=O 17.8 µM, COc1ccccc1CNc1nc(NCc2cccc(OC)c2OC)c2sccc2n1 25.1 µM, COc1cccc2c1C1COC3C4CC(C(=O)O)C(C(C2)N13)N4C (configuration not stated) 10 µM, Cc1cc(C)nc(N/N=C2/CCCC/C2=C\c2ccccc2)n1 2.82 µM, Oc1c(C(Nc2ccccn2)c2ccccn2)ccc2cccnc12 (configuration not stated) 3.16 µM, Cc1ccc(CN2CCC(c3cc(-c4ccc(Cl)cc4)n[nH]3)CC2)cc1 28.2 µM, O=C(CN1C(=O)c2ccccc2S1(=O)=O)Nc1ncc(Cl)cc1Cl 2.82 µM, Cc1ccc(N/C(N)=N/c2nc(C)cc(N3CCCCC3)n2)c(C)c1 3.98 µM

Potency, inactive:
COc1ccccc1NC(=S)NC(=O)c1ccc(Cn2cc(Br)cn2)cc1, Cc1nnc(SCC(N)=O)n1CC1CCCO1 (configuration not stated), CCN1CC2=C(OC(N)=C(C#N)C2c2cccs2)/C(=C\c2cccs2)C1 (configuration not stated), Cc1ccc(NC(=O)CNc2cccc(Br)c2)cc1S(=O)(=O)N1CCOCC1, Cc1ccc2[nH]c(O)c(N=NC(=O)C3CC3c3ccccc3)c2c1Br (configuration not stated), Cn1c(CO)cnc1S(=O)(=O)Cc1ccc([N+](=O)[O-])cc1, CCOC(=O)[C@H]1[C@H]2COc3ccc(OC)cc3[C@@H]2N2C(=O)c3cc(OC)c(OC)cc3NC(=O)[C@@]12C, C(=N\NC(=Nc1ccccc1)c1ccccn1)/c1ccccn1, C=CCOC(=O)C1=C[C@@H](c2ccc3c(c2)OCO3)C[C@@H](OCCCCO)O1
